Screening results as filed in PubChem BioAssay.
CFTR F508del cor – F508del CFTR correction, initial screen, CFBE line, single point; CFBE cells, YFP halide quenching; stimulated with forskolin plus potentiator P3; % fluorescence drop versus neutral controls; activity (quench increase), % at 7.58 µM; hit rate 0.36% among 350,000;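 active means mean added fluorescence quench of at least 8% versus neutral control, with both replicates also reaching 8%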;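 further: cells transiently co-express mutant CFTR-F508del with the halide-sensitive YFP; corrector assay measuring rescue of mutant channel to the surface after 24 h compound exposure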
INS-1E GSIS act – GLuc luminescence reporter in INS-1E cells, primary screen for activators of glucose-dependent secretion of insulin; INS-1E GLuc reporter insulin secretion, 2-3 h; activation, % at 16.6 µM; hit rate 0.61% among 370,000; AID 743287, 2014;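 active means lowest replicate activation of at least 40%, so every replicate reaches that level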;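 further: 0% = median of neutral control wells and 100% = median of IBMX positive control wells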
RAD52 inh – RAD52 DNA annealing inhibitors, primary screen, biochemical, FRET, single point, set 2; DNA repair protein RAD52 homolog (Homo sapiens), P43351; recombinant RAD52 DNA annealing, FRET fluorescence; inhibition, % at 18.7 µM; hit rate 0.46% among 360,000; AID 651710, 2012;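 active means every replicate showing at least 50% inhibition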
Target sequence (P43351 whole entry, looked up): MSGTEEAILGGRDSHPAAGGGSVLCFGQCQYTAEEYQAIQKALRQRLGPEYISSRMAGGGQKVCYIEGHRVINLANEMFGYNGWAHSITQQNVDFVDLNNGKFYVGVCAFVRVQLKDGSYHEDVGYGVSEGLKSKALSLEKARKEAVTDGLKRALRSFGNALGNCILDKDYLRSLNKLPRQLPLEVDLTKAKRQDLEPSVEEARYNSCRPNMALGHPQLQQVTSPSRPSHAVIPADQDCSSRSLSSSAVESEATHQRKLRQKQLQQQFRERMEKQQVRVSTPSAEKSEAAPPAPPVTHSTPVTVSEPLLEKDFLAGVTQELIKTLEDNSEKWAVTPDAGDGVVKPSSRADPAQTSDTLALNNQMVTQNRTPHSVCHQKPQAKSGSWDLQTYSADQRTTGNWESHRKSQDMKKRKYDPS
RAD54 branch – inhibitors of human RAD54 branch migration, primary screen, biochemical, fluorescence, single point; RAD54 Holliday junction branch migration, FAM/BHQ fluorescence; inhibition, % at 10.4 µM; hit rate 0.14% among 360,000; AID 602329, 2012;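 active means mean normalized replicate activity at least 40 and at least half of replicates scoring 40 or more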;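 further: 0% = median of neutral control wells and 100% = median of positive control wells; inhibitors cause a drop in the FAM fluorescence signal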
EWS-Fli block – EWS/Fli-driven NR0B1 reporter inhibitors, primary screen, A673 cells, NR0B1 luciferase, luminescence, MLPCN library; hit rate 0.67% among 350,000; inhibition, % at 12.6 µM; viability-normalised; AID 651661, 2012;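 active means mean inhibition of at least 50% after viability correction, with every replicate also passing that limit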;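 further: firefly luciferase signal divided by Alamar Blue viability fluorescence both relative to DMSO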
LGR2 antag – inhibitors of bursicon-induced LGR2 CRE-luciferase signal, primary screen, cell-based, HEK293, CRE-luciferase reporter, bursicon stimulation; AID 720647, 2013; bursicon-stimulated, 4 h; Drosophila bursicon receptor LGR2 (rickets); hit rate 0.35% among 380,000; inhibition, % at 9.99 µM;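 active means drop in luminescence signal, shown as inhibition above about 50% in the replicate tests, limit read from the data, passing the limit was not always enough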;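 further: agonist challenge used bursicon conditioned medium at about half maximal strength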
DNA binding – DNA binders by acridine orange displacement, dose response, counter-screen for EWS/Fli inhibitor project, biochemical, fluorescence polarization, cherry-pick | shares compounds with EWS-Fli block | salmon sperm DNA acridine orange fluorescence polarization | AC35, µM (top dose mostly 68 µM), for inactives: top-dose activity change, negative = DNA binding | hit rate 2% among 640;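 active means fitted curve reaches a 35% signal fall AC35 below twice the sample's top valid tested dose, actives reach about 48 µM in these data; inactive means the rest, including activity in the rising direction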;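 further: lower polarization ratio signals compound binding to DNA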
* = called active by the depositor; · = no result shown. In the library only some 1.8% were active in any assay of this set; here they are far more common.

SMILES	CFTR F508del cor	INS-1E GSIS act	RAD52 inh	RAD54 branch	EWS-Fli block	LGR2 antag	DNA binding
CC(C)(C)c1ccc(CC(=O)N2CCC2(C)C(=O)NS(=O)(=O)c2cccc(Cl)c2)cc1 (stereo not drawn)	2	-1	-8	-2	17	12	·
O=C(O)c1ccc(N/N=C/c2ccc3nccnc3c2)cc1	-1	35	-15	·	84*	96*	-4%
COc1ccc(/C=C2\COc3ccccc3C2=O)c(OC)c1	3	-8	-14	-14	-88	-50	·
COc1cc2c(c(OC)c1OC)-c1ccc(SC)c(=O)cc1C(N)CC2 (stereo not drawn)	-2	7	5	·	39	-13	·
COC(=O)C[C@@H]1CC[C@@H]2[C@@H](COc3ccc(NC(=O)Nc4cccc(F)c4)cc3C(=O)N2C)O1	-1	-20	-7	-7	69*	-10	-10%
COc1ccc(S(=O)(=O)N2CCCc3nc(-c4ccc(F)cc4)ccc32)cc1	2	·	-14	·	60*	-6	4%
CC(=NNc1ccc2ccccc2n1)c1ccccn1	4	7	-110	·	85*	104*	8%
CCN(C(=O)COC(=O)/C=C/c1ccccc1Cl)c1c(N)n(Cc2ccccc2)c(=O)[nH]c1=O	1	26	-8	·	10	22	·
Cc1cc(C)n(-c2nc3c(c(=O)[nH]c(=O)n3C)n2CC(O)COc2ccccc2)n1 (stereo not drawn)	·	·	·	-10	·	·	·
Cn1c(C(=O)NC2CC2)cc2c(=O)n(C)c3ccccc3c21	-2	4	13	17	3	-12	·
COC(=O)c1cc(S(=O)(=O)N2CCOCC2)c(Cl)cc1N1CCOCC1	·	·	·	7	·	·	·
O=C(Sc1cccc2cccnc12)c1ccccc1Br	2	5	-13	-1	50*	-2	-1%
COc1ccc(-c2sc3ccccc3c2-c2ccc(OCCN3CCCCC3)cc2)cc1	-1	11	-19	8	59*	-4	-4%
Cc1ccc(Cc2c(-c3ccco3)nc3c(C)cc(Br)cn23)cc1	-1	·	-107	6	54*	5	13%
CCC1=Nc2cc(C(=O)NCC3CCCO3)ccc2Sc2ccc(Br)cc21 (stereo not drawn)	4	6	-14	·	55*	1	-22%
CCOC(=O)c1oc2ccc(S(=O)(=O)n3nc(-c4ccc(OC)cc4)cc3N)cc2c1C	1	3	-2	-2	11	-9	·
Cc1ccc(-c2ccc3c(c2)O[C@@H](CN(C)Cc2ccccn2)[C@H](C)CN([C@@H](C)CO)S3(=O)=O)cc1	3	-24	19	1	31	15	·
CCNC(=O)C[C@H]1CC[C@H]2[C@@H](COc3ccc(NC(=O)Nc4cccc(C)c4)cc3C(=O)N2C)O1	3	16	4	-2	6	-1	·
O=C(Cc1nn[nH]n1)c1ccccc1O	·	0	-23	·	68*	7	-2%
Cc1ccccc1-c1ccc([C@H]2[C@@H](CO)N3CCCCN(C(=O)Nc4cccc(F)c4)C[C@@H]23)cc1	-1	-24	32	18	11	-4	·
